Experimental data published in PubChem BioAssay (NCI).
The panel holds about 83,000 compounds, 20% with a hit somewhere; the sample as a whole holds those more often.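 Cells were grown in 96-well plates and exposed to the test compound at a single concentration for 48 hours; results are reported as percent growth, with values below 10 considered active.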 Active and inactive are the calls of the source.

What was measured:
Experiment in all cases: NCI-60 one-dose screen, 48 h (100 = growth as untreated, 0 = no growth, -100 = all killed)
Conditions in all cases: 10 µM unless noted
SR leukemia = test system: SR leukemia
RPMI-8226 leukemia = test system: RPMI-8226 leukemia
OVCAR-8 ovarian = test system: OVCAR-8 ovarian
OVCAR-5 ovarian = test system: OVCAR-5 ovarian
SK-OV-3 ovarian = test system: SK-OV-3 ovarian
IGROV1 ovarian = test system: IGROV1 ovarian
OVCAR-3 ovarian = test system: OVCAR-3 ovarian
HS 578T breast = test system: HS 578T breast
NCI/ADR-RES ovarian = test system: NCI/ADR-RES ovarian
OVCAR-4 ovarian = test system: OVCAR-4 ovarian

Measured: growth

O=C(/C=C/c1cccc(F)c1)c1cccc(OCCCOc2cccc(C(=O)/C=C/c3cccc(F)c3)c2)c1
inactive: OVCAR-8 ovarian 67.6% | OVCAR-5 ovarian 77.8% | SK-OV-3 ovarian 124% | IGROV1 ovarian 36.9% | OVCAR-3 ovarian 74.9% | HS 578T breast 93.8% | NCI/ADR-RES ovarian 90.1%
active: SR leukemia 6.17% | RPMI-8226 leukemia -15.7%

Cc1ccccc1N1CCN(C2=C(Cl)C(=O)c3ncccc3C2=O)CC1
inactive: RPMI-8226 leukemia 11.5% | OVCAR-8 ovarian 70% | OVCAR-5 ovarian 98.4% | SK-OV-3 ovarian 95.8% | IGROV1 ovarian 77.3% | HS 578T breast 57.4% | NCI/ADR-RES ovarian 73.7%
active: SR leukemia -24.1%

Brc1ccc2[nH]cc(-c3nn4cc(-c5nccs5)nc4s3)c2c1
active: RPMI-8226 leukemia 4.55% | OVCAR-4 ovarian -4% | HS 578T breast -0.729%
inactive: SR leukemia 45.2% | OVCAR-8 ovarian 10.5% | OVCAR-5 ovarian 67.5% | SK-OV-3 ovarian 61.5% | NCI/ADR-RES ovarian 15.8%

COc1ccc(CC(C)=C(c2ccc(OCCN3CCCC3)cc2)c2ccc(OCCN3CCCC3)cc2)cc1
active: SR leukemia -34% | RPMI-8226 leukemia -21.7% | OVCAR-8 ovarian -81.6% | OVCAR-5 ovarian -91.1% | SK-OV-3 ovarian -88% | IGROV1 ovarian -76.5% | OVCAR-3 ovarian -81% | HS 578T breast -47.3% | NCI/ADR-RES ovarian -80.5%

CN1CCN(Cc2ccc(NC(=O)c3cncc(C#Cc4cnc(N)nc4)c3)cc2C(F)(F)F)CC1
inactive: SR leukemia 16.3% | RPMI-8226 leukemia 22.7% | OVCAR-8 ovarian 33.1% | OVCAR-5 ovarian 29.6% | IGROV1 ovarian 14.6% | NCI/ADR-RES ovarian 60.1%
active: SK-OV-3 ovarian -21.2% | HS 578T breast -12.5%

CCCCN1C(=O)/C(=c2\sc3n(c2=O)C2C(NN=3)N(CC)C(=O)N2CC)c2cccc(C)c21 (stereo not given)
inactive: SR leukemia 15.1% | RPMI-8226 leukemia 20.3% | OVCAR-8 ovarian 44.6% | OVCAR-5 ovarian 50.9% | SK-OV-3 ovarian 82% | IGROV1 ovarian 34.7% | OVCAR-3 ovarian 28.9% | HS 578T breast 34.4% | NCI/ADR-RES ovarian 24.6%

CCOc1cccc(/C(N)=N/C(N)=N/c2nc3ccccc3s2)c1
active: SR leukemia 6.28%
inactive: RPMI-8226 leukemia 77.3% | OVCAR-8 ovarian 68.8% | OVCAR-5 ovarian 98.8% | SK-OV-3 ovarian 132% | IGROV1 ovarian 56% | OVCAR-3 ovarian 104% | HS 578T breast 96.3% | NCI/ADR-RES ovarian 49.7%

CCc1cc(O)ccc1Nc1cc(-c2ccc(-n3cccn3)cc2)[nH]n1
inactive: SR leukemia 68.9% | RPMI-8226 leukemia 53.5% | OVCAR-8 ovarian 58% | OVCAR-5 ovarian 78.5% | SK-OV-3 ovarian 87.2% | IGROV1 ovarian 86.4% | HS 578T breast 105%

CCCc1[nH]c(-c2cc(N)ccc2Cl)c2c1C(=O)CCCC2
inactive: SR leukemia 85.8% | RPMI-8226 leukemia 89.7% | OVCAR-8 ovarian 96.4% | OVCAR-5 ovarian 94.7% | OVCAR-4 ovarian 95.9% | SK-OV-3 ovarian 103% | HS 578T breast 89.9% | NCI/ADR-RES ovarian 95.2%

N#Cc1c(-c2cccs2)cc(-c2cnccn2)nc1SCC(=O)N/N=C/c1cccs1
inactive: SR leukemia 74.7% | RPMI-8226 leukemia 25.1% | OVCAR-8 ovarian 56.3% | OVCAR-5 ovarian 82.8% | SK-OV-3 ovarian 56.5% | IGROV1 ovarian 74.6% | OVCAR-3 ovarian 62.3% | HS 578T breast 58.7% | NCI/ADR-RES ovarian 52.9%

O=C1C(SCc2ccccc2)=C(Cl)CN1c1ccccc1
inactive: SR leukemia 18.5% | RPMI-8226 leukemia 83.9% | OVCAR-8 ovarian 101% | OVCAR-5 ovarian 97.5% | SK-OV-3 ovarian 126% | IGROV1 ovarian 103% | HS 578T breast 104% | NCI/ADR-RES ovarian 102%

C=C(C)[C@@H]1CC[C@]2(C(=O)NC3CCCCC3)CC[C@]3(C)[C@H](CC[C@@H]4[C@@]5(C)CC[C@H](N)C(C)(C)[C@@H]5CC[C@]43C)[C@@H]12
active: SR leukemia 1.36%
inactive: RPMI-8226 leukemia 39% | OVCAR-8 ovarian 101% | OVCAR-4 ovarian 96.4% | SK-OV-3 ovarian 117% | IGROV1 ovarian 113% | OVCAR-3 ovarian 101% | HS 578T breast 95.8% | NCI/ADR-RES ovarian 97.5%

CN1CC[C@@H]2[C@@]3(C)CC[C@H](O)C(C)(C)[C@@H]3CC[C@@]2(C)[C@]2(C)CC[C@@]3(CO)CCC(C)(C)C[C@@H]3C12 (stereo not given in full)
inactive: SR leukemia 30.2% | RPMI-8226 leukemia 74.6% | OVCAR-8 ovarian 97.2% | OVCAR-4 ovarian 96.7% | SK-OV-3 ovarian 108% | IGROV1 ovarian 94.8% | HS 578T breast 79.2% | NCI/ADR-RES ovarian 96.8%

NC(=O)c1ncn2c(=O)n(CCF)nnc12
inactive: SR leukemia 35.3% | RPMI-8226 leukemia 44% | OVCAR-8 ovarian 38.3% | OVCAR-5 ovarian 85.1% | SK-OV-3 ovarian 17.3% | IGROV1 ovarian 70.3% | HS 578T breast 103% | NCI/ADR-RES ovarian 50.6%

COc1ccc2c(c1)c(-c1nn3cc(-c4ccncc4)nc3s1)cn2C
inactive: RPMI-8226 leukemia 61.4% | OVCAR-8 ovarian 71.7% | OVCAR-4 ovarian 82.3% | SK-OV-3 ovarian 93.6% | IGROV1 ovarian 70.3% | HS 578T breast 86.9% | NCI/ADR-RES ovarian 69.8%
active: SR leukemia -3.79%
